Assay results reported in PubChem BioAssay.
The source made the active and inactive calls.

Legend:
[1] = compound effects on lung adenocarcinoma cell viability – A549, calcein-AM fluorescence, 48 h, basal, profiling panel (AID 1162); conditions: higher = more signal
[2] = compound effects on differentiated 3T3-L1 adipocyte viability – cell-based, 3T3-L1 adipocytes, calcein-AM fluorescence, 48 h, basal, profiling panel (AID 1163); conditions: 3T3-L1 adipocytes viability, higher = more signal
[3] = compound effects on hepatocellular carcinoma cell viability – HepG2, calcein-AM fluorescence, 48 h, basal, profiling panel (AID 1164); conditions: higher = more signal
[4] = compound effects on multiple myeloma cell viability – MM1S, calcein-AM fluorescence, 48 h, basal, profiling panel (AID 1165); conditions: higher = more signal
[5] = calcein-AM signal in unstimulated myeloma cells – cell-based, calcein-AM fluorescence, 48 h, PK04 Diversity Set, profiling panel (AID 1166); conditions: RPMI8226 myeloma viability, higher = more signal;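 note: cells grown under basal conditions without added stimulus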
[6] = JC-1 mitochondrial signal, unstimulated HepG2 cells – cell-based, JC-1 fluorescence, 24 h, 100 nL compound, profiling panel (AID 1167); conditions: HepG2 mitochondrial potential, higher = more signal
[7] = JC-1 mitochondrial signal, unstimulated adipocytes – cell-based, JC-1 fluorescence, 3T3-L1 adipocytes, 24 h, 100 nL compound, profiling panel (AID 1168); conditions: JC-1 mitochondrial fluorescence, higher = more signal, called active from +8 up or from −8 down
[8] = JC-1 mitochondrial signal, unstimulated myeloma cells – cell-based, JC-1 fluorescence, RPMI8226, 24 h, 100 nL compound, profiling panel (AID 1169); conditions: JC-1 mitochondrial potential fluorescence, higher = more signal
[9] = JC-1 mitochondrial signal, unstimulated MM1S myeloma – cell-based, JC-1 fluorescence, 24 h, 100 nL compound, profiling panel (AID 1170); conditions: MM1S mitochondrial potential, higher = more signal
[10] = resazurin metabolic signal in A549 cells – cell-based, resazurin fluorescence, 24 h, PK04 Diversity Set, profiling panel (AID 1171); conditions: A549 viability, higher = more signal, called active from +8 up or from −8 down
Note: test concentration not given here.

Row | SMILES | z-score [1] | z-score [2] | z-score [3] | z-score [4] | z-score [5] | z-score [6] | z-score [7] | z-score [8] | z-score [9] | z-score [10]
1 | C=CC[C@@H]1C=C[C@H](ON=C[C@@H](OC)[C@H](C)C=CCC(=O)OC)[C@@H](CO)O1 | 0.812 | -0.933 | 0.623 | 0.486 | -0.939 | -0.0676 | -0.862 (inactive) | 0.461 | -0.448 | -0.498 (inactive)
2 | CCOC(=O)NN=C1C[C@@H](O)[C@@H](O)[C@@H]2[C@@H]3C(=O)N(C4CCCCC4)C(=O)[C@@H]3CC[C@H]12 | -0.392 | 1.04 | 0.31 | -0.796 | -1.06 | -0.0619 | -1.05 (inactive) | -0.527 | 0.51 | -1.23 (inactive)
3 | C[C@@H]1C=CCC(=O)OC[C@H](C)C(=O)N[C@@H](C)C(=O)OC1 | 0.195 | -0.112 | -0.532 | -0.131 | -0.275 | 0.391 | -0.871 (inactive) | -0.0436 | -1.26 | 0.156 (inactive)
4 | CC(=O)OC[C@H]1O[C@H](CCON=C(C)CCC(=O)OC[C@H]2O[C@H](C#Cc3ccccc3)C=C[C@@H]2Oc2ccc(C)cc2)C=C[C@@H]1OC(C)=O | -0.572 | 0.442 | 0.229 | -2.77 | -2.73 | -0.797 | -0.942 (inactive) | -0.199 | -0.738 | 0.016 (inactive)
5 | CCOC(=O)C[C@H]1[C@H](OC(=O)c2cc3ccccc3oc2=O)[C@@H](NC(=O)c2ccc3ccccc3n2)c2cc(OCCCO)ccc2N1C(=O)c1ccccc1 | 0.321 | 2.22 | 0.11 | 0.204 | -0.785 | -0.187 | -0.408 (inactive) | -0.264 | -0.0996 | -0.881 (inactive)
6 | Cc1cc2c(nc1C)CCCN2CC(C)ON=C1[C@H]2CCn3c(=O)n(-c4ccccc4)c(=O)n3[C@H]2[C@H](O)[C@@H]2O[C@H]12 (stereo not given in full) | -0.457 | 0.0888 | -0.56 | -1.83 | -0.0008 | -0.788 | -1.38 (inactive) | 0.477 | 0.327 | -0.702 (inactive)
7 | CC[C@@H](c1ccccc1)n1c(=O)n2n(c1=O)[C@H]1[C@H](O)[C@@H]3O[C@@H]3C(=NOCC(C)C)[C@H]1CC2 | -0.342 | 0.245 | -0.389 | -0.288 | 0.44 | -1.16 | -1.67 (inactive) | -0.0693 | 0.448 | 0.276 (inactive)
8 | O=C1C2=CC[C@H]3C(=O)N(Cc4ccc5c(c4)OCO5)C(=O)[C@H]3[C@H]2[C@H](O)[C@@H]2O[C@H]12 | -0.227 | 0.447 | 0.162 | 0.351 | -0.196 | -0.275 | 0.00654 (inactive) | -0.223 | -0.398 | -0.763 (inactive)
9 | COc1cccc([C@@H]2Oc3ccc(Br)cc3C(=O)[C@H]2O)c1 | 1.31 | -0.397 | -1.24 | -3.44 | -1.73 | -3.15 | -0.584 (inactive) | -0.0726 | -1.31 | -0.269 (inactive)
10 | CC(C)NC(=O)[C@@]1(C)c2ccccc2C(=O)N(Cc2cc(F)cc(C(F)(F)F)c2)[C@H]1c1ccc(CO)cc1 | 0.0549 | -0.866 | -0.135 | -0.0517 | 0.223 | 0.863 | -0.327 (inactive) | 0.102 | -0.542 | 0.166 (inactive)
11 | COc1ccc(CCNC(=O)[C@@H]2c3ccccc3C(=O)N(c3ccc(C)cn3)[C@H]2c2ccc(CO)cc2)cc1 | -0.174 | 0.821 | -0.513 | -0.243 | -0.194 | -0.814 | -0.195 (inactive) | 0.671 | 0.634 | 0.689 (inactive)
12 | C[C@H](c1ccccc1)N1C(=O)[C@H]2[C@H]3[C@H](O)[C@H](O)CC(=O)[C@@H]3CC[C@H]2C1=O | -0.311 | -0.0863 | -0.254 | -0.0752 | 0.299 | 0.032 | -0.239 (inactive) | -0.0521 | 0.25 | -0.164 (inactive)
13 | O=C1CCCC2OC12C(O)CCc1ccccc1 (stereo not given) | -0.202 | -0.0344 | -0.229 | 0.561 | -0.908 | 0.287 | 0.279 (inactive) | -0.278 | 0.353 | -0.81 (inactive)
14 | CCN1C(=O)[C@H]2[C@H]3[C@H](O)[C@H](O)CC(=NOC(C)CN4CCCCc5nc(C)c(C)cc54)[C@@H]3CC[C@H]2C1=O (stereo not given in full) | -0.421 | 0.111 | 0.503 | 0.0768 | 0.173 | -0.214 | -1.21 (inactive) | -0.232 | -0.0499 | -0.378 (inactive)
15 | CN(C)CCCNC(=O)[C@@H]1c2ccccc2C(=O)N(Cc2ccccc2)[C@H]1c1ccc(CO)cc1 | 2.34 | 0.917 | 1.31 | -0.0214 | 0.932 | 1.89 | 0.418 (inactive) | 0.0996 | 0.108 | 0.534 (inactive)
16 | C[C@@H](c1ccccc1)N1C(=O)[C@H]2[C@H]3[C@H](O)[C@H](O)CC(=NOC[C@@H](O)COCc4ccco4)[C@@H]3CC[C@H]2C1=O | 0.0517 | -0.837 | -0.78 | 0.0485 | -0.873 | -0.794 | -0.519 (inactive) | -0.287 | -0.542 | -0.428 (inactive)
